The source made the active and inactive calls.
Key:
Albumin (Bos taurus) = Albumin (Bos taurus) (UniProt P02769); test: compounds binding labelled BSA control protein – biochemical, small-molecule microarray, Alexa647 label, 635/667 nm fluorescence, artefact control for SMM control protein annotation, profiling panel (AID 1118); conditions: BSA-A647 binding, fluorescence 635 nm, higher = more signal;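 also: score merges 667 nm emission intensity and signal-to-noise per printed compound spot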
[1] = probe aXIP binding to arrayed compounds – biochemical, NeuroSMM set, 635/667 nm fluorescence, primary screen (AID 1119); conditions: small-molecule microarray, higher = more signal, called active from +8 up or from −8 down;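 also: probe is the protein aXip251-270 applied at 1 µg/mL to compound-printed slides; binding of probe to printed compounds measured as 667 nm fluorescence plus signal to noise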
[2] = probe aNOTCH3 binding on compound microarray – biochemical, small-molecule microarray, 635/667 nm fluorescence, primary screen (AID 1120); conditions: higher = more signal;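 also: probe is a biotin-tagged antibody raised against NOTCH3 rather than NOTCH3 protein; score merges spot fluorescence near 667 nm with spot signal to noise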
[3] = probe aNOTCH2 binding on compound microarray – biochemical, small-molecule microarray, 635/667 nm fluorescence, primary screen (AID 1121); conditions: higher = more signal;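 also: score merges feature fluorescence read at 667 nm with its signal to noise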
[4] = target: Carbonic anhydrase 2 (Homo sapiens) (UniProt P00918); test: compounds binding carbonic anhydrase 2 – biochemical, small-molecule microarray, Alexa647-labelled CAII, profiling panel (AID 1122); conditions: CAII-A647 binding fluorescence, higher = more signal
[5] = COS7 lysate on small-molecule microarray, probe aHis, 635 nm (AID 1123); conditions: COS7 cell lysate, fluorescence, higher = more signal;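 also: z-score combines 667nm fluorescence intensity with signal-to-noise per printed compound spot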
[6] = probe aLAP1 signal on lysate-treated microarray – cell lysate, small-molecule microarray, COS7 lysate, primary screen (AID 1124); conditions: probe aLAP1, fluorescence, higher = more signal;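 also: lysate comes from COS7 cells expressing LAP1 and is applied at 0.3 µg/mL; score merges spot fluorescence near 667 nm with signal-to-noise over triplicate slides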
Sam68 (KHDRBS1) = test: compounds binding KHDRBS1 protein – biochemical, small-molecule microarray, 635 nm fluorescence, primary screen (AID 1125); conditions: higher = more signal;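 also: score merges 667 nm channel intensity with signal to noise over triplicate slides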
[7] = test system: Chordin-like protein 2 (CHRDL2); test: compounds binding chordin-like 2 – biochemical, small-molecule microarray, 635 nm fluorescence, primary screen (AID 1126); conditions: fluorescence 635 nm, higher = more signal;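 also: printed compound slides probed with Chrdl2 protein at 4 µg/mL for 1 h at 4 C; score merges 667 nm emission intensity with signal to noise over three replicate slides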
[8] = target: Concanavalin-A (Canavalia ensiformis) (UniProt P02866); test: compounds binding concanavalin A lectin – biochemical, small-molecule microarray, Alexa647 label, 635 nm, artefact control for SMM control protein annotation, primary screen (AID 1127); conditions: ConA-A647 binding fluorescence, higher = more signal;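 also: z combines 667 nm emission intensity with signal-to-noise across three replicate slides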
Concanavalin-A (Canavalia ensiformis), sequence (P02866 whole entry, looked up): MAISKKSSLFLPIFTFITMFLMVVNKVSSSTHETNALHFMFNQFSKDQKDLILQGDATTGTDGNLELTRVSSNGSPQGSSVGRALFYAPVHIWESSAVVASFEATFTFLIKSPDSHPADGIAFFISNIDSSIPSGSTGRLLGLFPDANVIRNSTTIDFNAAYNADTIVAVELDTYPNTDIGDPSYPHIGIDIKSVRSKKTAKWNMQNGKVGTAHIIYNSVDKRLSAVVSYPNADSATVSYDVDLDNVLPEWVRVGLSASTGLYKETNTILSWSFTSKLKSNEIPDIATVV

[9] = compounds binding Alexa647 anti-His antibody – biochemical, small-molecule microarray, 635 nm fluorescence, artefact control for SMM control protein annotation, primary screen (AID 1128); conditions: higher = more signal;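 also: score merges feature fluorescence with signal-to-noise for each printed compound spot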
[10] = test system: Human papillomavirus type 1a E7 protein (residues 1-88); test: HPV1a E7 small-molecule binders, primary screen, biochemical, small-molecule microarray, residues 1-88, 635 nm (AID 1129); conditions: small-molecule microarray binding, fluorescence 635 nm; higher = more signal
[11] = target: Focal adhesion kinase 1 (Homo sapiens) (UniProt Q05397); test: PTK2 protein binding on printed compound slides – biochemical, small-molecule microarray, 635/667 nm fluorescence, BSA, DTT, primary screen (AID 1130); conditions: 635 nm fluorescence, higher = more signal;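 also: composite of spot emission at 667 nm and signal to noise over triplicate slides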
Focal adhesion kinase 1 (Homo sapiens), sequence (Q05397 whole entry, looked up): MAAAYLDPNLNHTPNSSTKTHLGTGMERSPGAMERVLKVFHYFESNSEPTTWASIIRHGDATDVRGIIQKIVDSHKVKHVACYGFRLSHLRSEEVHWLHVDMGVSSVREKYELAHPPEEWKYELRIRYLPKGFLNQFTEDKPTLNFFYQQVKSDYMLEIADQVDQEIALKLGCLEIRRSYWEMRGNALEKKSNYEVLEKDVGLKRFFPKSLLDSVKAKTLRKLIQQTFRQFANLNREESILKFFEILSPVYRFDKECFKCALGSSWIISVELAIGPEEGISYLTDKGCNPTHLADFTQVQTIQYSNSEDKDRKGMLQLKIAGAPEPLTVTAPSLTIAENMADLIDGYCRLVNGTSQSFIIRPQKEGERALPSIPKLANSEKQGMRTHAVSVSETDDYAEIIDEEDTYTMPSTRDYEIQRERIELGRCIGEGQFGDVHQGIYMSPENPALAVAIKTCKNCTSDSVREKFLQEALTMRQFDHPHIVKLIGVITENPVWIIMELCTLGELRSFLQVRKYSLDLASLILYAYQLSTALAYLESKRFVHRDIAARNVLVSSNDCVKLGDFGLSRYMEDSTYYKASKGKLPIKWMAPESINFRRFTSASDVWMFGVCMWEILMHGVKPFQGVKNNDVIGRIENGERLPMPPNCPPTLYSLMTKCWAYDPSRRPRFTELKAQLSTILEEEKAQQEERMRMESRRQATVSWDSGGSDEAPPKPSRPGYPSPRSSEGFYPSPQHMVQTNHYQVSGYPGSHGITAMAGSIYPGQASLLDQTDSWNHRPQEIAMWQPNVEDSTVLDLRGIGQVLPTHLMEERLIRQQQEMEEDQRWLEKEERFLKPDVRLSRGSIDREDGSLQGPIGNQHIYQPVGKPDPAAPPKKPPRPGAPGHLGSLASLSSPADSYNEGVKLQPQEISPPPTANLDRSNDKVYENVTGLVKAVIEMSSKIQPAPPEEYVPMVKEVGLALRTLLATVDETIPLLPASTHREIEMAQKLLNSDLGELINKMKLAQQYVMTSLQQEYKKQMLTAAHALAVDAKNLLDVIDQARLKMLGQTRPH

[12] = test system: Fibrinogen (Alexa647-labelled); test: Alexa647-fibrinogen binding to printed small molecules – biochemical, small-molecule microarray, 635/667 nm fluorescence, artefact control for SMM control-protein annotation, profiling panel (AID 1131); conditions: fibrinogen-A647 binding fluorescence, higher = more signal;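 also: z-score merges 667 nm fluorescence with per-spot signal-to-noise over triplicate slides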
[13] = target: Follistatin (Homo sapiens) (UniProt P19883); test: FST protein binding to printed compounds – biochemical, small-molecule microarray, 635/667 nm fluorescence, primary screen (AID 1132); conditions: 635 nm fluorescence, higher = more signal
Follistatin (Homo sapiens), sequence (P19883 whole entry, looked up): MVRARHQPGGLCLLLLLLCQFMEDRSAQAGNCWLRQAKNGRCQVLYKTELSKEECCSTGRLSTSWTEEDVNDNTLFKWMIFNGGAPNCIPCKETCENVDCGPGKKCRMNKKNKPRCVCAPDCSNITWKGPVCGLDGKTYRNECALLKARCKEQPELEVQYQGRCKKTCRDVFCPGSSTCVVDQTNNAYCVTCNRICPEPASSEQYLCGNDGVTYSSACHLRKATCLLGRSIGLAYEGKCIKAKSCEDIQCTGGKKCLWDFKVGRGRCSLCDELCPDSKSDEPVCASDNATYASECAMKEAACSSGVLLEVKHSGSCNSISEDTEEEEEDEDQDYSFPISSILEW

[14] = target: Fibroblast growth factor 2 (Homo sapiens) (UniProt P09038); test: basic fibroblast growth factor binding to printed compounds – biochemical, small-molecule microarray, 635/667 nm fluorescence, primary screen (AID 1133); conditions: FGF2, fluorescence 635/667, higher = more signal
Fibroblast growth factor 2 (Homo sapiens), sequence (P09038 whole entry, looked up): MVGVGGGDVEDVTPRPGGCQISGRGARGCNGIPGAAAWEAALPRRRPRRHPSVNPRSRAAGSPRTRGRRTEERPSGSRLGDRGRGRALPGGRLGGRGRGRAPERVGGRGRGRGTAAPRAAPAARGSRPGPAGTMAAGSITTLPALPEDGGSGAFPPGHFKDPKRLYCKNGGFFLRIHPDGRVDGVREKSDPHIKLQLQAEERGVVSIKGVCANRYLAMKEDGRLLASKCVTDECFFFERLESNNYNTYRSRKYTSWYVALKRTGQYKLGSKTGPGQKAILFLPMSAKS

[15] = JC-1 mitochondrial potential readout, lung cancer cells – cell-based, A549, JC-1 fluorescence, basal, 24 h, 100 nL, profiling panel (AID 1138); conditions: higher = more signal;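 also: A549 lung adenocarcinoma cells under basal conditions with no added stimulus; test concentration not given here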
Lefty1 = Lefty1 protein binding to printed compounds – biochemical, small-molecule microarray, 635/667 nm fluorescence, primary screen (AID 1139); conditions: fluorescence 635/667, higher = more signal
[16] = test system: wheat germ agglutinin (Triticum aestivum), Alexa647-labelled; test: Alexa647-WGA lectin binding to printed small molecules – biochemical, small-molecule microarray, 635/667 nm fluorescence, artefact control for SMM control-protein annotation, profiling panel (AID 1140); conditions: WGA-A647 binding, 635 nm fluorescence, higher = more signal;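 also: score merges 667 nm feature emission with signal to noise over triplicate slides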
[17] = target: Luciferin 4-monooxygenase (Photinus pyralis) (UniProt P08659); test: inhibition of purified Photinus pyralis luciferase – biochemical, luminescence, purified enzyme, 2006 set, primary screen (AID 1141); conditions: purified firefly luciferase, SteadyGlo luminescence, 30 min; higher = more signal, called active from +8 up or from −8 down;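 also: cell-free assay with purified firefly luciferase at 100 ng per well in PBS; test concentration not given here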
Luciferin 4-monooxygenase (Photinus pyralis), sequence (P08659 whole entry, looked up): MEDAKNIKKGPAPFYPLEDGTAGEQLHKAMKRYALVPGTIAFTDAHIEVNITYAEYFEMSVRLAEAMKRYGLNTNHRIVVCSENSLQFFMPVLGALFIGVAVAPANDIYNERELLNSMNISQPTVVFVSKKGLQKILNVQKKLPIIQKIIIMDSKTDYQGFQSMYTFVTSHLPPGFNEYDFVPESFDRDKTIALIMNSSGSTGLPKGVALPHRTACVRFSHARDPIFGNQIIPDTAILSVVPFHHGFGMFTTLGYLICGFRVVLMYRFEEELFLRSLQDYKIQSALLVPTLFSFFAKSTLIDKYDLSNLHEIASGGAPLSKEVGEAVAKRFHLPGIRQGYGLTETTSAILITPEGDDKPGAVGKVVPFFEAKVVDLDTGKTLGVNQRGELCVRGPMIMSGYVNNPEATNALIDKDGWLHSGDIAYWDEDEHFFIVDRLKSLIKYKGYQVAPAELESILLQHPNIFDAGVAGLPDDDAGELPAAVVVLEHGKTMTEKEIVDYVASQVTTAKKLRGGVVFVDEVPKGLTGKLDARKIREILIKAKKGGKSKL

Albumin (Bos taurus), sequence (P02769 whole entry, looked up): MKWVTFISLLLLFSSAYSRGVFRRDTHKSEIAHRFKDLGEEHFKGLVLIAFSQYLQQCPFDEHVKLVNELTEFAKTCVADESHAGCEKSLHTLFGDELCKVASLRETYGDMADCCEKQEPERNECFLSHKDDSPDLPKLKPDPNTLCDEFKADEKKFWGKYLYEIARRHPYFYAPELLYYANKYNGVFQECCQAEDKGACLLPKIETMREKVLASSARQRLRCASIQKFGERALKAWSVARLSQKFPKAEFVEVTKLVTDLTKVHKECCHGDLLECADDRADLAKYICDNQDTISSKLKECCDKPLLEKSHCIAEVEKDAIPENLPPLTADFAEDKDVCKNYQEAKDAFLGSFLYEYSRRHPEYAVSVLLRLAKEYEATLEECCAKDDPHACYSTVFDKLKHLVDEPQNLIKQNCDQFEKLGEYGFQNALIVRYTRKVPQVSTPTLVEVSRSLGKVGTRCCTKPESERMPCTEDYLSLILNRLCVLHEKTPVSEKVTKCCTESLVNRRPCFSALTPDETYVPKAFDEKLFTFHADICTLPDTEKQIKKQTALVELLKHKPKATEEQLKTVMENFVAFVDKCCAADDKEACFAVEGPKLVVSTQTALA

Row | SMILES | composite z-score (Albumin (Bos taurus)) | composite Z-score [1] | composite z-score [2] | composite z-score [3] | composite z-score [4] | composite z-score [5] | composite z-score [6] | composite z-score (Sam68 (KHDRBS1)) | composite z-score [7] | composite z-score [8] | composite z-score [9] | composite z-score [10] | composite z-score [11] | composite z-score [12] | composite z-score [13] | composite z-score [14] | z-score [15] | composite z-score (Lefty1) | composite z-score [16] | z-score [17]
1 | CC(C)[C@@H](OCc1ccccc1)[C@H](C)C=NOC[C@@H](O)[C@H]1O[C@@H]2OC(C)(C)O[C@@H]2[C@H]1O | 0.0762 | 0.528 (inactive) | -0.0014 | -0.147 | -0.0043 | 0.223 | 0.614 | 0.574 | 0.314 | 1.07 | 2.33 | 0.387 | 0.137 | 0.941 | 0.214 | 0.635 | -0.958 | 0.768 | 0.234 | -0.587 (inactive)
2 | COc1ccc(OC[C@H]2CN3[C@@H](CC[C@@H](C)[C@@H]3c3ccc(Br)cc3)C(=O)O2)cc1 | 0.197 | 0.281 (inactive) | -0.25 | -0.13 | -0.657 | -0.239 | 0.254 | 0.592 | 0.464 | 0.297 | 0.0994 | -0.023 | -0.305 | -0.0163 | 0.385 | 0.042 | -0.124 | 0.664 | -0.108 | -1.55 (inactive)
3 | CC(CCN1CCCCc2nc(C)c(C)cc21)=NO[C@@H](C)c1cc(-c2c(C)cc(C)cc2C)no1 | 0.335 | -0.0861 (inactive) | -0.231 | -0.0904 | -0.079 | -0.257 | 0.197 | -1.33 | -0.734 | -1.84 | -0.335 | -0.384 | 0.0796 | -0.317 | -0.673 | -0.682 | 1.91 | -0.315 | -0.547 | -1.49 (inactive)
4 | CC(CCN1CCCc2nc(C)c(C)cc21)=NOC[C@@H](O)COCc1ccco1 | -1.47 | 5.36 (inactive) | 1.67 | 0.826 | -0.702 | 1.37 | 0.602 | -0.109 | 1.58 | -1.09 | 0.215 | -2.13 | 2.27 | -2.04 | 1.55 | 2.19 | 0.694 | 1.86 | -0.949 | -1.59 (inactive)
5 | CSCC[C@@H]1NC(=O)CC=C[C@@H](C)COC(=O)[C@H](C)COC1=O | -0.891 | 3.62 (inactive) | -0.172 | 0.059 | -0.682 | -0.808 | -0.848 | 1.02 | 1.64 | -2.98 | -1.14 | -1.34 | -0.697 | -3.03 | 1.45 | 1.95 | 1.64 | 1.85 | -0.663 | -1.95 (inactive)
6 | CCOC(=O)[C@H](Cc1ccccc1)NC(=O)CCC1CC(OC(=O)NCc2ccc3c(c2)OCO3)CC2(CCCC(COC(=O)NCCc3ccc(Cl)cc3)O2)O1 (stereo not given in full) | 0.581 | 0.264 (inactive) | 0.0591 | -0.125 | 0.151 | 0.454 | 0.0158 | 1.3 | 0.43 | 0.814 | 0.0231 | 0.908 | 0.762 | 0.755 | 0.749 | 0.303 | 0.05 | 1.03 | 0.335 | -0.144 (inactive)
7 | COc1ccc(O[C@H]2C=C[C@@H](c3ccccc3)O[C@@H]2CO)cc1 | -0.311 | -0.0521 (inactive) | 0.0762 | -0.104 | 0.131 | -0.209 | 0.0797 | -0.713 | 0.495 | 0.304 | -0.457 | -0.145 | -0.363 | -0.0957 | 0.36 | 0.363 | 0.319 | 0.479 | -0.126 | -0.162 (inactive)
8 | COCOc1ccc(Br)cc1C(=O)C=Cc1ccc2c(c1)OCO2 | -0.0265 | 1.33 (inactive) | -0.132 | -0.169 | -0.321 | -0.576 | -0.684 | -0.562 | 0.525 | -0.723 | 0.263 | -0.396 | -0.141 | 0.962 | 0.516 | 0.449 | 2.57 | 0.471 | 0.69 | -2.08 (inactive)
9 | CC(CCC(=O)OC[C@H]1O[C@H](C#Cc2ccccc2)C=C[C@@H]1Oc1ccc(C)cc1)=NOC(C)CN1CCCc2nc(C)c(C)cc21 (stereo not given in full) | 0.412 | -0.266 (inactive) | -0.0647 | -0.0793 | -0.0994 | 1.12 | -0.114 | 1.14 | 0.281 | 0.924 | 1.09 | 0.886 | 0.659 | 0.564 | 0.686 | 0.507 | 0.238 | 0.596 | 0.418 | 0.0139 (inactive)
10 | O=C(NN=C1C[C@@H](O)[C@@H](O)[C@@H]2[C@@H]3C(=O)N(Cc4ccccc4)C(=O)[C@@H]3CC[C@H]12)OCc1ccccc1 | 0.055 | 0.0005 (inactive) | -0.118 | -0.17 | -0.253 | -0.771 | 0.0639 | -0.0039 | 0.36 | -0.085 | -0.136 | -0.0677 | 0.0773 | -0.265 | 0.387 | 0.388 | 0.101 | 0.617 | 0.0185 | 0.534 (inactive)
11 | C#CCCCON=C1C[C@@H](O)[C@@H](O)[C@@H]2[C@@H]3C(=O)N(CC)C(=O)[C@@H]3CC[C@H]12 | -0.0021 | 0.52 (inactive) | -0.118 | -0.148 | 0.728 | 1.35 | 0.187 | 0.866 | -0.0382 | -0.357 | 1.93 | 0.286 | -0.442 | 0.636 | -0.473 | -0.0374 | -0.27 | 0.162 | 1.07 | 0.0384 (inactive)
12 | CCOC(=O)NN=C1C[C@@H](O)[C@@H](O)[C@@H]2[C@@H]3C(=O)N(CC)C(=O)[C@@H]3CC[C@H]12 | 0.541 | -0.415 (inactive) | -0.0879 | -0.126 | 0.448 | 0.0053 | -0.0396 | -0.221 | 0.202 | 0.173 | 0.241 | -0.351 | 0.105 | 0.569 | -0.408 | 0.0278 | -0.00768 | 0.0358 | 0.195 | -0.557 (inactive)
